Experimental data from publication PMC4336329 (PLoS ONE, 2015).
The campaign covered roughly 310,000 compounds. About 14,000 (4.5%) showed an effect of 50% or more. The effect is printed as a negative number. This excerpt belongs to a sample that is enriched for strong results.

target: human ether-à-go-go-related gene (hERG) potassium channel (human, UniProt Q12809); assay: primary screen, population patch clamp on CHO cells stably expressing hERG; higher = less effect of the substance
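Further: peak tail current of the secondary pulse compared with the same well before compound.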

human ether-à-go-go-related gene (hERG) potassium channel, sequence (Q12809 whole entry, looked up): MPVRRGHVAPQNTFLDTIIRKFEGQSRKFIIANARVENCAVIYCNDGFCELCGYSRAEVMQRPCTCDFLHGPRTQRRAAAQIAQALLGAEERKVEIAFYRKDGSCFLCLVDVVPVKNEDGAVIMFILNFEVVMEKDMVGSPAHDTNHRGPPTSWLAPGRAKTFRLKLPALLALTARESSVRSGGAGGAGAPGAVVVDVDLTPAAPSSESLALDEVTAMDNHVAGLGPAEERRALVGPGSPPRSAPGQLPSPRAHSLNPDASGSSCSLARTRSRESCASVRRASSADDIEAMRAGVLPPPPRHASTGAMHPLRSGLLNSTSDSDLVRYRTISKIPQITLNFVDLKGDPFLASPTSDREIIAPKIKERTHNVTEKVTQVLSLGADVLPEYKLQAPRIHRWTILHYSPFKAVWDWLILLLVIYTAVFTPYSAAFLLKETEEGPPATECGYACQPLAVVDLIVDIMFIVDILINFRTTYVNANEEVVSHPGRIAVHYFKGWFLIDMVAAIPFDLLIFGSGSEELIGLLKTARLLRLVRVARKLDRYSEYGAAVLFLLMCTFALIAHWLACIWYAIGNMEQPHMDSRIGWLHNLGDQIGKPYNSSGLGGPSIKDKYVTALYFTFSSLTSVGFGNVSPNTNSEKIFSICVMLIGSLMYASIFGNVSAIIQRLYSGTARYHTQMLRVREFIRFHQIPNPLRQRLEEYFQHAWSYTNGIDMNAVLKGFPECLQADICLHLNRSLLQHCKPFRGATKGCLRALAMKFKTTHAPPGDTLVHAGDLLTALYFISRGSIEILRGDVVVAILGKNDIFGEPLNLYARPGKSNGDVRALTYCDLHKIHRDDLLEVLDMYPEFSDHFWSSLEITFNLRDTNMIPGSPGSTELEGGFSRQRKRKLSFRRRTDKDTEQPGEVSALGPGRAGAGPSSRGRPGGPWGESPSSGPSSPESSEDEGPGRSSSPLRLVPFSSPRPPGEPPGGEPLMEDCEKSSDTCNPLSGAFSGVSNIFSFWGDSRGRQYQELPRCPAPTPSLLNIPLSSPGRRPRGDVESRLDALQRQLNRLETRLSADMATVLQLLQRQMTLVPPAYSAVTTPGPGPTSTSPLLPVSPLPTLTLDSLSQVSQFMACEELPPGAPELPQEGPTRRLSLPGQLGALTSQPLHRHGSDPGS

Structure (SMILES)	hERG current change (%, negative = inhibition) at 10uM [%]
Cc1ccc(OC2CCN(C(=O)C3CCC(=O)N(C4CC4)C3)CC2)cc1 (stereo not shown)	-15.8
Cc1ccccc1-c1nc(SCc2cccnc2)c2c(=O)n(C)c(=O)n(C)c2n1	10.5
O=C(C1=C[C@@H](C2CC2)C[C@@H](OCc2ccc(CO)cc2)O1)N1CCN(Cc2ccc3c(c2)OCO3)CC1	-51.7
COC(=O)c1ccc(COC(=O)c2c(C)nn(Cc3ccccc3Cl)c2Cl)o1	10.9
CCC(C)n1c(-c2cccs2)nc2nc3ccccc3nc21 (stereo not shown)	-4.95
Cl.Fc1ccc(CN2C3=NCCN3c3ccccc32)cc1	-54.9
CC(=O)C[C@@H](O)CC(=O)[C@H]1OC(=O)CC/C=C\Cc2ccccc21	14.4
O=C(C1CCN(c2nc(-c3ccccc3)nc3c2CCC3)CC1)N1CCCC1	-35.8
O=C(C1=C[C@H](c2ccccc2)C[C@H](OCc2ccc(CO)cc2)O1)N1CCN(Cc2ccc3c(c2)OCO3)CC1	-39.5
O=c1[nH]c(-c2ccccn2)nc2ccccc12	-3.46
COc1cc2c(cc1NC(=O)c1cccnc1)CCCC2	14.2
CCN(CCn1cccn1)C(=O)CCc1nnc(CCCc2ccccc2)o1	-37
O=C(c1cccs1)N1CCCC(c2nc3c(nnn3Cc3c(Cl)cccc3Cl)c(=O)[nH]2)C1 (stereo not shown)	-46.9
COc1ccccc1N1CCN(C(=O)CSc2nc3ccccc3nc2N2CCCCC2)CC1	19
C=C(C)COc1ccc2c(C)c(CC(=O)N3C[C@H]4C[C@@H](C3)c3cccc(=O)n3C4)c(=O)oc2c1C	-49.2
CCOc1cc2c(cc1OCC)-n1cccc1C(c1cccc(F)c1)NC2.Cl (stereo not shown)	-14.8
Cc1nc(NCCCn2ccnc2)c2oc3ccccc3c2n1.Cl	-69.8
O=C(CSc1nc2ccccc2n1CC(=O)N1CCCC1)Nc1ccc2c(c1)OCO2	-37.7
COc1ccc(CC(=O)N2CCc3cc(OC)c(OC)cc3C2O)cc1OC (stereo not shown)	8.05
COc1cc(/C=C/c2cccc[n+]2C)ccc1OCC(=O)Nc1ccccc1.[I-]	8.86
O=C(N/N=C/c1ccc(OC(F)F)cc1OC(F)F)c1cccc(S(=O)(=O)N2CCOCC2)c1	-33.1

Structure (SMILES)	hERG current change (%, negative = inhibition) at 10uM [%]
CCN(CC)CCNc1nc(-c2ccc(OC(F)F)cc2)c(C)s1	-77.8
Cc1ccc(Cl)cc1NC(=S)N(CCN(C)C)Cc1cccs1	-0.292
Cc1ccc(-c2cn(S(=O)(=O)c3cccc([N+](=O)[O-])c3)nc2N)cc1	15.3
Cc1ccc(S(=O)(=O)N(C)C)cc1NC(=O)COC(=O)Cc1ccc(Br)cc1	-56.7
CCOc1ccc(CN(C)CC(=O)NCc2ccccc2Cl)cc1	-89.1
Cc1ccc(S(=O)(=O)NC(=O)COc2ccccc2C)c(C)c1	-21.9
O=C(c1ccco1)N1CCN(c2ccc([N+](=O)[O-])cn2)CC1	-57.7
O=C1CCCc2c1cc(C(=O)Nc1ccc(Br)cn1)c(=O)n2-c1ccccc1	-2.93
CCCn1c(/N=C/c2ccccc2O)nc2ccccc21	13.6
COc1ccc(OC)c(CNc2ncc(-c3cccc([N+](=O)[O-])c3)n2C)c1.O=C(O)C(=O)O	-54.8
Cc1ccoc1C(=O)NCCNc1ccc(Cl)cc1[N+](=O)[O-]	-30.5
COc1cccc(-n2nc(C(=O)N3CCN(Cc4ccccc4)CC3)c3ccccc3c2=O)c1	-50.3
C#CC[N+](C)(C)CCCCCCCC.[Br-]	-15.9
Cc1ccccc1NC(=O)c1ccc2ccccc2c1	-8.12
CCN(C(=O)CSc1nc2nc(C)cc(C)n2n1)C1CCS(=O)(=O)C1 (stereo not shown)	20.5
CN1CCN(c2ccc(NC(=O)COc3ccc4ccccc4c3)cc2)CC1	-17.3
COc1ccc(S(=O)(=O)NC2CC(C)(C)NC(C)(C)C2)c2ccccc12	6.47
COCC(C)n1c(-c2ccc3c(c2)NC(=O)CO3)csc1=Nc1ccc(OC(F)F)cc1 (stereo not shown)	2.76
O=C(N1CCCCCC1)N1CCN(S(=O)(=O)c2ccccc2)CC1	-11.9
CC1CN(C(=O)C2CC(=O)N(c3ccc(Cl)cc3)C2)CC(C)O1 (stereo not shown)	-13.3
O=C(c1cccn2c(=O)c3ccccc3nc12)N1CCN(Cc2ccc3c(c2)OCO3)CC1	-67.7

Structure (SMILES)	hERG current change (%, negative = inhibition) at 10uM [%]
COC(=O)N/N=C(\C)c1ccc(C)c([N+](=O)[O-])c1	-0.21
COCCOc1ccc(C(F)(F)F)cc1NC(=O)c1ccccc1	-10.9
C=CCNC(=S)N1CCN(CCN=CC2=C(O)CC(c3ccco3)CC2=O)CC1 (stereo not shown)	-25.8
Cl.c1ccc(CSCc2cn3ccccc3n2)cc1	2.98
COCC(=O)Nc1sc2c(c1C(=O)OC)CCCC2	-11.7
CC1(C)CC(=O)C(C=NCCN2CCN(C(=O)c3ccc(Br)cc3)CC2)=C(O)C1	-48.2
CCOC(=O)C1CCN(CCC(=O)Nc2ccccc2)CC1	-19.7
CN1CCN(c2ccc(Cl)cc2NC(=O)c2cccc(S(=O)(=O)N(C)C)c2)CC1	-36.9
CC1CCc2nn(CC(=O)Nc3ccc(F)cc3F)cc2C1 (stereo not shown)	-2.61
O=C(O)COc1ccccc1/C=N/NC(=O)CN1CCN(Cc2ccc(Cl)cc2)CC1	10.7
CCOc1cc(/C=N/NC(=O)CN2CCCCC2)ccc1O	-5.51
C#CCOCCOCCOCCNc1nc(N2CCN(C(=O)[C@H](CCCCN)n3cc(C(N)[C@H](C)CC)nn3)CC2)nc(N2CCN(C(=O)[C@H](CCC(=O)O)n3cc(C(N)[C@H](C)CC)nn3)CC2)n1.Cl (stereo partly shown)	13.5
Cc1cc(C)c(OCC(=O)NCC2COc3ccccc3O2)c(C)c1 (stereo not shown)	-13.9
COC(=O)C1=C(c2ccc3ccccc3c2)C[C@@H]2CC[C@H]1N2C(=O)N1CCCCC1	2.21
Cc1c(C(=O)N2CCN(CCc3ccccn3)CC2)oc2ccc(F)cc12	-72.1
O=C(NNC1=NS(=O)(=O)c2ccccc21)c1cccc([N+](=O)[O-])c1	15
CCC(=NCc1ccccc1)C1=C(O)C(C(=O)OC)C(C)(C)CC1=O (stereo not shown)	-17
CC(C(=O)Nc1ccc(C#N)cc1)N(C)CC(=O)Nc1ccccc1Br (stereo not shown)	-17
Cc1cccc(NC(=O)CN2C(=O)COc3ccc(Cl)cc32)c1C	8.74
CCOC(=O)C1CCN(S(=O)(=O)c2cc3c(cc2C)NC(=O)CO3)CC1	-54.9
Cc1ccc(C(=O)N/C(=C\c2ccc(Cl)cc2)C(=O)NCCN2CCOCC2)cc1	-75.1

Structure (SMILES)	hERG current change (%, negative = inhibition) at 10uM [%]
COc1ccc(NC(=S)NC(=O)C2CCC2)cc1	7.29
C#CCNC(=O)C1=C[C@@H](c2ccc(C#C)cc2)C[C@@H](OCCCCO)O1	-3.88
COc1ccccc1N1CCN(C2CCN(S(=O)(=O)c3ccc(C)cc3)CC2)CC1	-36.4
COc1ccc(CN2C(=O)c3cccnc3C2=O)cc1S(=O)(=O)N1CCCC(C)C1 (stereo not shown)	-0.978
CC1(C)CC(=O)CC2(C1)NCC(c1ccccc1)c1c2[nH]c2ccccc12.Cl (stereo not shown)	-85.8
CCC1CCCCN1CCCNC(=O)c1ccc(CS(=O)(=O)c2ccc(Br)cc2)o1 (stereo not shown)	-56.7
CC[n+]1c(/C=C/C=C/N(C(C)=O)c2ccccc2)sc2cc(OC)ccc21.[I-]	-32.8
CC(C)c1nnc(NC(=O)C2CCCN2C(=O)Nc2cccc(Cl)c2)s1 (stereo not shown)	-18
O=C(N/N=C\c1cn(-c2ccccc2)nc1-c1ccccc1)c1ccc2c(c1)OCO2	11.3
Nc1ccc(C2(c3ccc(N)cc3)CCCCC2)cc1	22.1
N/C(=N\OC(=O)CSc1ccccc1)c1ccccn1	6.31
CCCCN1CC[C@H]2C=CC[C@@H](C(=O)NCc3ccc(OC)cc3)[C@H]2C1=O	2.71
Cc1cccc(C)c1NC(=O)CSc1nnc(Cn2nnc(-c3ccccc3)n2)n1-c1ccccc1	-22.3
CC(C)NC(=O)CSc1ncccc1-c1nc2ccccc2[nH]1	-17.1
Cn1c(=O)cc(SCC(=O)N2CCN(C(=O)c3ccco3)CC2)c2ccccc21	-27.4
CC1(C)CC2CC(C)(CN2S(=O)(=O)c2ccc(F)cc2F)C1 (stereo not shown)	-11.8
Cc1ccc(-n2cc(CNCCc3ncc(C)[nH]3)c(-c3ccc(F)cc3)n2)cc1	-47.4
COc1ccc(O)c(CN2CCCC(C(=O)c3ccccc3SC)C2)c1 (stereo not shown)	-30.9
CCOc1cc2[nH]c(=S)n(CCN3CCC(C)CC3)c(=O)c2cc1OCC	-51.2
